From PubChem
Compounds with a hit are over-represented: about 11% of the library has one in this group of screens.
SW480 rereplic = DNA re-replication induction in SW480 cells; SW480 DNA re-replication, Hoechst DNA content imaging, 48 h; Potency, µM (highest dose often 46.1 µM), for inactives: top-dose re-replication activation, actives largely listed as activators; 1.8% of 340,000 active; AID 624297; note: potency is the fitted concentration of half-maximal effect; % of control where 0% means no effect; nearly all actives have a fitted effect of over 55% in size
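250 cells/well; 23 nL cpd via pin tool; 48 hr, 37 C, 5% CO2; Hoechst 40 min; imager read of total nuclear intensity, ex 405/em 500-530 nm.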
IL-1B inflam inh = blocks inflammasome-driven IL-1 beta release; activity change, % at 57.5 µM; AID 743279; THP-1 LPS/ATP IL-1B secretion, AlphaLISA, 16 h; stronger effect = lower value; 4.7% of 360,000 active; in the data active = activity change below about -50%; inconclusive = mostly about -30% to -49%; note: % is set by controls: 0 for no effect and ±100 for the full control effect
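Secreted IL-1B measured by AlphaLISA bead assay after 16 h compound exposure of THP-1 cells; compounds (final up to 57.5 uM) added 1 h before LPS (250 ng/mL) and ATP (1.25 mM) stimulation; lower signal means less secretion.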
MCF10A rerep = DNA re-replication induction in MCF 10a cells; Potency, µM (doses to about 46.1 µM), without a hit: top-dose activity, positive = re-replication, actives largely listed as activators; MCF 10A DNA re-replication, Hoechst nuclear intensity, 48 h; 2.9% of 350,000 active; AID 624296; note: potency is the fitted concentration of half-maximal effect; % of control where 0% means no effect; nearly all actives have a fitted effect of over 50% in size
VP16 counter = counter-screen for ROR gamma inhibitors: Gal4-VP16 reporter | Drosophila S2 Gal4-VP16 UAS-luciferase, luminescence, 20 h | Potency, µM (top dose mostly 53.6 µM), for the others: at the highest dose activity, negative = inhibition, most hits filed as inhibitors | 3.5% of 310,000 active;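 note: Gal4-VP16 expression switched on by copper sulfate through the metallothionein promoter; potency is the fitted concentration of half-maximal effect; % is set by controls: 0 for no effect and ±100 for the full control effect; nearly all actives have a fitted effect of over 50% in size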
RORgamma inh = ROR gamma (mouse) transcription inhibition; P51450; Drosophila S2 Gal4-RORgamma UAS-luciferase reporter, 20 h; Potency, µM (series often up to 53.6 µM), for the others: at the highest dose activity change, negative = inhibition, actives largely listed as inhibitors; 5.4% of 310,000 active; note: potency is the fitted concentration of half-maximal effect; % is set by controls: 0 for no effect and ±100 for the full control effect; nearly all actives have a fitted effect of over 60% in size
Target sequence (P51450 whole entry, looked up, the tested form may be a part): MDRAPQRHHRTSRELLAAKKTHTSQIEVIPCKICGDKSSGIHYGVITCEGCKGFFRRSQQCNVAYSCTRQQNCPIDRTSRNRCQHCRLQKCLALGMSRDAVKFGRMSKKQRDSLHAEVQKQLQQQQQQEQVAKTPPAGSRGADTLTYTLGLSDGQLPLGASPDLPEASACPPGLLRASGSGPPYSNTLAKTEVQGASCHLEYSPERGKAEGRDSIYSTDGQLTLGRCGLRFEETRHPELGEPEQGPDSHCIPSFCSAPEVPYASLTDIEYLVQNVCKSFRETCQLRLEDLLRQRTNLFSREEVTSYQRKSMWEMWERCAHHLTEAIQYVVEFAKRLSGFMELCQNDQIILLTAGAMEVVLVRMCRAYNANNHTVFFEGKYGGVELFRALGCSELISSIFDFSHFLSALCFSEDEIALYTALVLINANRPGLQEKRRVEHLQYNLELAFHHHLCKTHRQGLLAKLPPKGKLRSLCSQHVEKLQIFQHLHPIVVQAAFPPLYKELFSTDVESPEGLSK
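Drosophila Schneider cells stably carrying a metallothionein-driven Gal4 DBD–ROR gamma fusion and a UAS-Photinus luciferase reporter were exposed to compound for 1 hr, then induced with copper sulfate (700 uM final) for 20 hr at ambient temperature before luminescence reading.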
* marks the source's active call; other numbers are inactive results; i = inactive; u = inconclusive; x = no result given; [ ] = dose if it differs, or a comment. Unless noted, calls come from the whole dose curve; as a rule, active = well fitted curve in the direction sought with a large enough effect; inconclusive = small, poorly fitted or top-dose-only effect, or another doubt; inactive = no such curve, though single readings can be large; an effect the other way counts as inactive or inconclusive.

SMILES	SW480 rereplic	IL-1B inflam inh	MCF10A rerep	VP16 counter	RORgamma inh
O=C1NC[C@@H](CCCCN2C[C@H](Cc3ccccc3)N(CCc3ccc(O)cc3)C(=O)C2=O)N(CC2CCCCC2)C1=O	x	-10	x	x	x
CN(C)c1cccc2c1c(NC(=O)c1ccc(F)cc1)nn2C	-12%	26	2%	-5%	-17%
Cc1ccc(NC(=S)N2CCN(S(=O)(=O)c3ccc(C)cc3)CC2)cc1	14%	-19	9%	-16%	13µM*
CCCCN(C=O)c1c(CC)nc2c(OCc3ccc(Cl)cc3)cccn12	x	-51*	x	x	x
Cc1ccccc1Cn1c(C)c(C(=O)NCC(C)C)sc1=O	x	-8	x	x	x
Cc1ccsc1/C=N/NC(=O)c1sccc1C	2%	5	-2%	u	7.9µM*
O=C(O)COc1ccccc1/C=N/NC(=O)/C(=C\c1ccc2c(c1)OCO2)NC(=O)c1ccccc1	5%	-7	18µM*	0%	8%
C/C=C/OC(=O)NC(c1cccc(C)c1)[C@@]1(C(=O)OCC)CCCC1=O (some centres not stated)	x	x	x	-4%[10 µM]	1%[10 µM]
COC(=O)C1=C(C)N(Cc2ccccc2)C(=NCc2ccc(OC)cc2)N[C@H]1c1ccc(Br)cc1	x	x	x	0%	-8%
O=C(CN1C(=O)NC2(CCCC2)C1=O)OCCOc1cccc(Br)c1	u	-60*	-3%	x	x
COc1cc(OC)cc(-c2c(C#Cc3ccsc3)c3cc(-c4ccc5cc[nH]c5c4)ccc3n2C)c1	9%	23	-1%	x	x
N#Cc1ccc(Nc2nc(-c3ccccc3)c(C(=O)c3ccccc3)s2)cc1	x	-52*	x	x	x
CCCCNC(=O)C[C@@H]1C[C@@]2(C(=O)OC)CC(C)(C)CC=C2N(Cc2ccc3c(c2)OCO3)C1=O	x	-16	x	x	x
COc1ccc2cc(C[C@@H]3CC[C@@H](CNC(N)=O)O3)ccc2c1	-7%	4	-4%	x	x
CCN1CCN(/C=N/c2nc3c(s2)CCCC3)CC1	-1%	0	0%	7.1µM*	8.9µM*
COC(=O)[C@@]1(Cc2ccc(F)cc2)[C@H]2c3cc(C(=O)N4CCCC4)n(C)c3C[C@H]2CN1C(=O)c1ccccc1	x	-54*	x	x	x
O=C(Sc1cccc2cccnc12)c1ccccc1Br	x	x	x	2µM*	0.79µM*
COc1ccc(-c2oc3cccnc3c2C#CC2(O)CCCCC2)cc1	27%	-56*	18µM*	u	7.1µM*
CN1C(=O)C(CC(=O)O)S/C1=N\N=C\c1ccc(O)cc1O (configuration not stated)	-5%	2	1%	20µM*	u
COCCSc1ccccc1C(=O)N1CCC(Cc2ccccc2)CC1	-4%	-54*	u	2%	0%
COc1ccc(Cl)cc1Cn1c(C)c(C(=O)NCc2cccc(C(F)(F)F)c2)sc1=O	x	-59*	x	x	x
CCOC(=O)C(C)(C)N(Cc1cccc(C)c1)S(=O)(=O)c1cccc([N+](=O)[O-])c1	-4%	1	5%	-13%	29%
O=C(CCl)Nc1ccc(N=Nc2ccccc2)cc1	23µM*	-98*	u	u	u
CC(C)(C)OC(=O)NCCCC[C@H](NC(=O)c1nc[nH]c1C(=O)NCc1ccc(CNC(=O)OC(C)(C)C)cc1)C(=O)OC(C)(C)C	-5%	-17	25%	2%	u
CC(C)(C)OC(=O)N1CCC(C(=O)Nc2ccc(C(=O)NC3CC3)cc2)CC1	-2%	11	0%	x	x
SMILES	SW480 rereplic	IL-1B inflam inh	MCF10A rerep	VP16 counter	RORgamma inh
COc1ccccc1[C@@H]1C(c2ccc(F)cc2)=NN(c2ccc(Br)cc2)[C@H]1C(=O)N1CCOC1=O	x	x	x	3%[40.7 µM]	0%[40.7 µM]
CC(C)CN1C(=O)C(=O)N(CC(=O)N(C)CC(=O)Nc2ccc(F)cc2)C1=O	0%	24	-3%	x	x
CN(C)C(=O)Nc1ccccc1CC[N+](=O)[O-]	-10%	-65*	-1%	-16%	-11%
O=c1c(=O)n(CCO)n(CCO)c(=O)n1CCO	x	0	x	x	x
CC(C)(C)C(=O)Nc1ccc(C(=O)N/N=C/c2ccccc2OC(=O)c2ccccc2)cc1	u	96	u	u	6.3µM*
O=C(CSc1ccc2ccccc2c1)Nc1nc2ccccc2[nH]1	-5%	26	1%	u	11µM*
Cc1ccc(Cn2c(C(C)Nc3nc(-c4ccc(C)cc4)cs3)nc3cc(Cl)c(Cl)cc32)cc1 (configuration not stated)	-1%	-2	-9%	-19%	11µM*
O=C1OC(c2ccccc2)=NC12CC2c1ccc(Cl)cc1 (configuration not stated)	u	-20	u	5µM*	10µM*
CNc1ccc(Br)cc(C(=O)/C=C/c2ccc(OC)cc2OC)c1=O	0%	u	u	-17%	-39%
Cc1ccc(C)c(NC(=O)c2sc(Cl)nc2C)c1	0%	-58*	-1%	8%	5%
CCC(C)C(=O)OCC1(c2ccc(C)cc2OC(=O)C(C)C)CO1 (configuration not stated)	u	10	18%	u	0%
Cc1ccc(C(=O)N2c3ccccc3N(Cc3ccccc3)C(=O)C2(C)C)cc1	u	-68*	4%	u	65%
COc1ccc2c(C)nc(Nc3nc(C)cc(C)n3)nc2c1	5.2µM*	10	24%	1.3µM*	0.25µM*
Cc1occc1C(=O)N/N=C/c1ccc(N(C)C)cc1	-47%	-17	7%	u	10µM*
Cc1[nH]c2ccccc2c1/C=C/C(=O)c1ccncc1	u	-12	8%	-18%	12%
O=C(NN1C(=O)c2cc(Br)ccc2NC1c1ccccc1Cl)c1ccncc1 (configuration not stated)	21µM*	-5	6%	-19%	u
Cc1ccc(Cl)cc1-c1cc(C(=O)Nc2ccc(F)cc2)[nH]n1	x	-60*	x	x	x
COc1cc(CNc2ccc(N3CCCC3)cc2)cc(Cl)c1OC	u	u	23µM*	12%	-34%
CCN(CC)CCN(C(=O)c1cc2c(ccc3ccccc32)oc1=O)c1nc2cc3c(cc2s1)OCCO3	15%	-61*	11%	u	-127%
CN(C)S(=O)(=O)c1cccc(C(=O)Nc2n[nH]c(C(F)(F)F)n2)c1	-8%	21	-5%	-6%	-5%
Cc1cc(C)c(C#N)c(SCC(=O)Nc2ccc(S(=O)(=O)Nc3ncccn3)cc2)n1	-27%	i	-6%	13µM*	8.9µM*
CCCCCCCCCCCCCCCC(=O)OCC1OC(n2ccc(N)nc2=O)C(O)C1O (configuration not stated)	u	0	u	x	x
